What was measured:
Test in all cases: thermal shift delta Tm vs DMSO control; higher = stronger stabilization (binding)
Settings in all cases: 12.5 µM; protein concentration 2 µM
LOC_OS01G57100-cb003 = test system: LOC_OS01G57100-cb003
Procedure, shortened: (§1)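 Purified, E. coli-expressed rice kinase domain constructs were tested by differential scanning fluorimetry in 96-well plates: 19.5 μl of 2 μM kinase in 100 mM potassium phosphate pH 7.5, 150 mM NaCl, 10% glycerol, 5 × SYPRO Orange, plus compound in DMSO. Fluorescence was read from 25°C to 95°C at 0.05°C/s. Melting temperatures came from Boltzmann fits, and the shift is the triplicate mean relative to protein with DMSO alone.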

LOC_OS01G60330-cb001 = test system: LOC_OS01G60330-cb001
Procedure, shortened: as §1

LOC_OS01G60700-cb002 = test system: LOC_OS01G60700-cb002
Procedure, shortened: as §1

LOC_OS01G63280-cb003 = test system: LOC_OS01G63280-cb003
Procedure, shortened: as §1

LOC_OS01G67340-cb003 = test system: LOC_OS01G67340-cb003
Procedure, shortened: as §1

LOC_OS01G70970-cb002 = test system: LOC_OS01G70970-cb002
Procedure, shortened: as §1

LOC_OS02G07810-cb001 = test system: LOC_OS02G07810-cb001
Procedure, shortened: as §1

LOC_OS02G08530-cb003 = test system: LOC_OS02G08530-cb003
Procedure, shortened: as §1

LOC_OS02G14120-cb001 = test system: LOC_OS02G14120-cb001
Procedure, shortened: as §1

LOC_OS02G17970-cb001 = test system: LOC_OS02G17970-cb001
Procedure, shortened: as §1

LOC_OS02G45750-cb003 = test system: LOC_OS02G45750-cb003
Procedure, shortened: as §1

LOC_OS02G54510-cb004 = test system: LOC_OS02G54510-cb004
Procedure, shortened: as §1

LOC_OS03G04050-cb001 = test system: LOC_OS03G04050-cb001
Procedure, shortened: as §1

LOC_OS03G12390-cb001 = test system: LOC_OS03G12390-cb001
Procedure, shortened: as §1

LOC_OS03G27990-cb004 = test system: LOC_OS03G27990-cb004
Procedure, shortened: as §1

LOC_OS03G50450-cb001 = test system: LOC_OS03G50450-cb001
Procedure, shortened: as §1

LOC_OS03G50810-cb003 = test system: LOC_OS03G50810-cb003
Procedure, shortened: as §1

LOC_OS04G35114-cb001 = test system: LOC_OS04G35114-cb001
Procedure, shortened: as §1

LOC_OS04G38480-cb003 = test system: T1, LOC_OS04G38480-cb003
T1 sequence (whole entry): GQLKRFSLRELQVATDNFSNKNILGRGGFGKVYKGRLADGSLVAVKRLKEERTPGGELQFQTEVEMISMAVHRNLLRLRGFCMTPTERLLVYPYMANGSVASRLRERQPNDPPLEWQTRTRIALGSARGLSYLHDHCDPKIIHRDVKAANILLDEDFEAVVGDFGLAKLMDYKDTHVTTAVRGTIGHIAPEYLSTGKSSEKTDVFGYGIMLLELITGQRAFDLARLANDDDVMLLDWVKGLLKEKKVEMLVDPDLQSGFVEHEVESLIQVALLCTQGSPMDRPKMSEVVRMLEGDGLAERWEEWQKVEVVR
Procedure, shortened: as §1

LOC_OS04G41100-cb001 = test system: T2, LOC_OS04G41100-cb001
T2 sequence (whole entry): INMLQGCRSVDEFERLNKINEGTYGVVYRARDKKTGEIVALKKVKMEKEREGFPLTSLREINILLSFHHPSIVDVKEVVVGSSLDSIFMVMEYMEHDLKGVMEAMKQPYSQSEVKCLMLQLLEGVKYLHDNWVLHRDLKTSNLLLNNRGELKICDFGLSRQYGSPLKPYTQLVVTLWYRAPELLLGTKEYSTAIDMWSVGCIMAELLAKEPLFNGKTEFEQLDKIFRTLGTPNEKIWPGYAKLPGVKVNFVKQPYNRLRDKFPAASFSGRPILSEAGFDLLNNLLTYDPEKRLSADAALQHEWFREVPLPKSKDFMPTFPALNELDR
Procedure, shortened: as §1

SMILES	thermal shift delta Tm (LOC_OS01G57100-cb003) [°C]	thermal shift delta Tm (LOC_OS01G60330-cb001) [°C]	thermal shift delta Tm (LOC_OS01G60700-cb002) [°C]	thermal shift delta Tm (LOC_OS01G63280-cb003) [°C]	thermal shift delta Tm (LOC_OS01G67340-cb003) [°C]	thermal shift delta Tm (LOC_OS01G70970-cb002) [°C]	thermal shift delta Tm (LOC_OS02G07810-cb001) [°C]	thermal shift delta Tm (LOC_OS02G08530-cb003) [°C]	thermal shift delta Tm (LOC_OS02G14120-cb001) [°C]	thermal shift delta Tm (LOC_OS02G17970-cb001) [°C]	thermal shift delta Tm (LOC_OS02G45750-cb003) [°C]	thermal shift delta Tm (LOC_OS02G54510-cb004) [°C]	thermal shift delta Tm (LOC_OS03G04050-cb001) [°C]	thermal shift delta Tm (LOC_OS03G12390-cb001) [°C]	thermal shift delta Tm (LOC_OS03G27990-cb004) [°C]	thermal shift delta Tm (LOC_OS03G50450-cb001) [°C]	thermal shift delta Tm (LOC_OS03G50810-cb003) [°C]	thermal shift delta Tm (LOC_OS04G35114-cb001) [°C]	thermal shift delta Tm (LOC_OS04G38480-cb003) [°C]	thermal shift delta Tm (LOC_OS04G41100-cb001) [°C]
CNC(=O)Nc1ccc(-c2nc(N3CC4CCC(C3)O4)c3cnn(C4CCC5(CC4)OCCO5)c3n2)cc1	2.76	1.5	0.99	0.45	0.98	0.28	1.7	1.49	1.03	0.84	0.68	0.19	0.28	0.26	0.16	0.34	-0.43	0.16	1.69	0.57
NC(=O)c1ccc(N(C(N)=O)c2c(F)cccc2F)nc1-c1ccc(F)cc1F	-0.23	-0.16	0.91	-0.21	-0.08	0.4	0.66	0.7	-0.49	0.09	-0.83	-0.06	0.39	-0.04	0.18	0.14	0.25	0.57	-0.04	0.38
C=CC(=O)Nc1cccc(Oc2nc(Nc3ccc(N4CCN(C)CC4)cc3)nc3ccsc23)c1	2.41	0.93	3.14	0.86	0.85	1.8	1.13	2.66	3.63	2.18	1.44	0.64	0.99	1.24	1.38	1.3	1.96	2.13	2.26	0.71
CC(C)(C)c1cc(NC(=O)Nc2ccc(Oc3ccnc4[nH]c(=O)cnc34)cc2F)n(-c2ccccc2)n1	1.77	1.69	1.38	10.7	0.45	0.73	0.8	1.22	4.49	2.69	8.1	3.28	0.21	4.04	0.22	0.17	2.66	0.44	2.2	7.51
Cc1[nH]c(/C=C2\C(=O)Nc3ccc(S(=O)(=O)Cc4c(Cl)cccc4Cl)cc32)c(C)c1C(=O)N1CCC[C@@H]1CN1CCCC1	1.04	1.52	0.53	0.78	0.73	0.57	0.8	3.7	7.86	0.39	0	0.51	0.3	4.07	0.43	0.47	0	7.26	2.55	0.74
